# Measurements reported in PubChem BioAssay (NCI).
# This is part of a sample that, as a whole, favours compounds with a hit. Of some 83,000 tested, about 20% had one in any assay.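 Negative percent growth values reflect cell death: -40 means 40% of the cells present at the start died, and -100 means all died.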 Values without a mark were called inactive. Active and inactive are the calls of the source. Rule for the calls: active = growth percent below 10; inactive = the rest.
# Key:
# Test in all cases: NCI-60 one-dose screen, 48 h (100 = growth as untreated, 0 = no growth, -100 = all killed)
# Conditions in all cases: 10 µM unless noted
# NCI-H23 lung = system: NCI-H23 lung
# NCI-H226 lung = system: NCI-H226 lung
# NCI-H322M lung = system: NCI-H322M lung
# HOP-62 NSCLC = system: HOP-62 NSCLC
# NCI-H460 lung = system: NCI-H460 lung
# HOP-92 NSCLC = system: HOP-92 NSCLC
# NCI-H522 lung = system: NCI-H522 lung
# A549/ATCC NSCLC = system: A549/ATCC NSCLC
# 786-0 renal = system: 786-0 renal
# COLO 205 colon = system: COLO 205 colon
# DU-145 prostate = system: DU-145 prostate
# K-562 leukemia = system: K-562 leukemia
# MALME-3M melanoma = system: MALME-3M melanoma
# MDA-MB-231 breast = system: MDA-MB-231 breast
# RXF 393 renal = system: RXF 393 renal
# SF-268 CNS = system: SF-268 CNS
# SF-295 CNS = system: SF-295 CNS
# SF-539 CNS = system: SF-539 CNS
# UACC-257 melanoma = system: UACC-257 melanoma
# M14 melanoma = system: M14 melanoma
Compound,growth (NCI-H23 lung),growth (NCI-H226 lung),growth (NCI-H322M lung),growth (HOP-62 NSCLC),growth (NCI-H460 lung),growth (HOP-92 NSCLC),growth (NCI-H522 lung),growth (A549/ATCC NSCLC),growth (786-0 renal),growth (COLO 205 colon),growth (DU-145 prostate),growth (K-562 leukemia),growth (MALME-3M melanoma),growth (MDA-MB-231 breast),growth (RXF 393 renal),growth (SF-268 CNS),growth (SF-295 CNS),growth (SF-539 CNS),growth (UACC-257 melanoma),growth (M14 melanoma)
N#Cc1cc(-c2ccnc(Nc3ccc(N4CCN(C5COC5)CC4)cc3)n2)ccc1N1CCCC1,82.9%,71%,63.9%,64.3%,49.9%,52.5%,65.6%,67.3%,16.9%,86.1%,51%,42.5%,104%,65%,9.2% (active),50.2%,85.6%,46.5%,74.4%,71.9%
O=C(CSc1nc2ccccc2c(=O)[nH]1)NNC(=O)c1ccccc1Cl,104%,111%,116%,115%,106%,100%,104%,92.3%,97.1%,124%,110%,103%,105%,99.8%,117%,106%,112%,96.5%,95%,110%
CCC1(OC(=O)c2ccccc2SSCCOC(=O)CCCCC2SCC3NC(=O)NC32)C(=O)OCc2c1cc1n(c2=O)Cc2cc3ccccc3nc2-1 (stereo not given),15.4%,41.6%,83.6%,39.4%,13.3%,32.7%,42.3%,47%,50.9%,79.3%,35.3%,52.8%,55.8%,82.5%,82%,38.5%,5.6% (active),29.4%,12.8%,40.1%
Nc1cc2ccccc2c(=O)n1NC(=O)c1ccc(Br)cc1,81.8%,69%,74.4%,101%,98.6%,103%,96.7%,100%,107%,114%,109%,101%,89.7%,66.8%,112%,89.8%,103%,67.5%,104%,91.7%
Cc1cc(C(NC(=O)C2CC3(CC(Nc4cccc5c4C(=O)N(C4CCC(=O)NC4=O)C5=O)C3)C2)c2ccc3c(c2)OC(F)(F)O3)c(O)c2ncccc12 (stereo not given),6.24% (active),-2.38% (active),27.5%,-10.9% (active),1.76% (active),-1.71% (active),2.63% (active),9.67% (active),-12.8% (active),13.2%,17.2%,10.8%,9.46% (active),25.2%,23%,14.4%,8.11% (active),-24.9% (active),-11% (active),-30.4% (active)
Cn1cc(-c2cc(N)n3nc(-c4c[nH]c5ccc(F)cc45)cc3n2)c2cc(Br)cnc21,94.3%,68.6%,80.1%,71.1%,57.5%,27.3%,27.6%,54%,44.4%,119%,69.9%,-69% (active),75.6%,13.2%,11.7%,89.3%,69.6%,52.8%,84.6%,55.4%
COc1ccc(-c2nc3ccccc3n2CC(=O)N=Nc2c(O)[nH]c3ccc(Br)cc23)cc1,78.8%,100%,103%,69.8%,80.6%,79.8%,67.4%,98.2%,97.3%,83%,33.7%,35.3%,79.3%,57.5%,64.3%,96%,81.1%,87.9%,120%,77.4%
